Measurements published in ChEMBL document CHEMBL3988442, “University of Dundee, Small-Polar-MMV Screening Library” (2021).

How the values were obtained:
[1] = molecular target: T1, Aspartate--tRNA(Asp/Asn) ligase (Mycobacterium tuberculosis (strain ATCC 25618 / H37Rv)) (UniProt P9WFW3); test: Assay for Asp RNA synthetase-1 from Mycobacterium tuberculosis; assay type: functional; parameters: scale not given: direction of the effect not stated beside the values; conditions: 30 µM; also: in the data most compounds retested in dose-response had high values
T1 sequence (whole entry): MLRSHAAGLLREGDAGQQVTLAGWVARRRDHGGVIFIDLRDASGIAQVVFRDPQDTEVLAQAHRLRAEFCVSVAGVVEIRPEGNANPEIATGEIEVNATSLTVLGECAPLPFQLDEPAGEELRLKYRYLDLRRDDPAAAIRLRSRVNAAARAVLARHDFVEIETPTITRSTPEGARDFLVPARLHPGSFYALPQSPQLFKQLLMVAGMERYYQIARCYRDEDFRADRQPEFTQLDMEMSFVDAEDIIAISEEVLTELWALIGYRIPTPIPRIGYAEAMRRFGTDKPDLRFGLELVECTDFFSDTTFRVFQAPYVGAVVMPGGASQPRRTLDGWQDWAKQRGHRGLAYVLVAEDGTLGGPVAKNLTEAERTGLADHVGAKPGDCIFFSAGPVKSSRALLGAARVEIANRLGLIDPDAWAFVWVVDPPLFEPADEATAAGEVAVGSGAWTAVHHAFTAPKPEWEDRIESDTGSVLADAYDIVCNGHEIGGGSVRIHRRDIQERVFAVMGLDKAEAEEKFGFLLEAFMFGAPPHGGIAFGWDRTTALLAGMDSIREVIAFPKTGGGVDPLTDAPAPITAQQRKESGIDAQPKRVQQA

[2] = molecular target: Shiga toxin 2 (Escherichia coli O157:H7) (UniProt P09385+P09386); test: E. coli 0.157:H7 Shiga Toxin SOP - stx2 screening assay; assay type: functional; parameters: scale not given: direction of the effect not stated beside the values; conditions: 30 µM

| Structure (SMILES) | Percent Effect [1] | Percent Effect [2] |
| --- | --- | --- |
| Cn1cc(C(=O)NC2CCN(C(=O)NCCSC(F)(F)F)CC2)cn1 | 0.597% | -30.6% |
| Cc1ccccc1CN1CCC2(COCc3cnc(N(C)C)nc32)C1 (stereo not drawn) | -3.4% | -15.8% |
| CC(C)c1noc(CCCC(=O)N2CCC(Cc3cccnc3)CC2)n1 | -0.0571% | 0.87% |
| O=C(NCc1cccc(F)c1)N1CCC2(CC(=O)N(c3ccsc3)C2)C1 (stereo not drawn) | -4.15% | -7.69% |
| Cc1cc(C2CCCN2CCCc2nc3ccccc3o2)on1 (stereo not drawn) | -0.533% | 28.6% |
| CS(=O)(=O)c1ccc(OCCNCc2ccc(F)cc2F)cc1 | 4.17% | -84.6% |
| COc1ncc(C2(O)CCN(Cc3c(F)cccc3F)CC2)c(OC)n1 | 2.49% | 71.8% |
| Cc1nn(C)c(Cl)c1C1CCCN1C(=O)c1ccc2c(c1)OCO2 (stereo not drawn) | -0.434% | 12% |
| COc1cccc2c1OCC(C(=O)NC1CCN(S(C)(=O)=O)CC1)C2 (stereo not drawn) | -3.65% | 11.1% |
| Cc1ncc2c(n1)CN(Cc1nc3ccccc3o1)CC2 | -5.8% | -2.56% |
| CN(c1ccc(C(C)(C)C)cc1)S(=O)(=O)c1cc(C(=O)O)cs1 | 1.85% | 12.9% |
| O=C(CCc1cscn1)NS(=O)(=O)c1ccc2c(c1)CCC2 | -2.03% | -1.33% |
| Cc1ccc(N2CCCC(NCc3nc(C)c(C)o3)C2)nn1 (stereo not drawn) | -0.975% | -14.9% |
| COc1ccc(C(=O)N2C[C@@H](C(=O)O)[C@H](c3ccccc3C)C2)c(O)c1 | 8.11% | 0.95% |
| CC(=O)N1N=C(c2ccccc2)OC1C(=O)NCCC1=CCCCC1 (stereo not drawn) | 0.28% | 22.5% |
| O=C(c1cccc(CN2CCCC2)c1)N1CCCC(n2cncn2)C1 (stereo not drawn) | 11.7% | 14% |
| Cc1nc(C2CCCN2CC(=O)N(Cc2ccsc2)C2CC2)no1 (stereo not drawn) | 0.787% | 0.717% |
| COCCN(C)C[C@@H]1CN(C(=O)c2cccc(C(F)(F)F)c2)C[C@@H]1CO | -4.52% | 8.62% |
| CC(C)c1nn(C)c(N2CCOCC2)c1CNC(C)c1cccs1 (stereo not drawn) | -0.59% | 33.2% |
| COCCN1C(=O)C[C@H]2[C@H]1CCN2Cc1cccc(C#N)c1 | -5.22% | -7.15% |
| COc1ccc(C(=O)N2CCCCC2Cn2cccn2)c(F)c1 (stereo not drawn) | 3.52% | -7.04% |
| c1cnn(CC2CN(CCc3ccncc3)CCO2)c1 (stereo not drawn) | 2.1% | 17.1% |
| Cn1cc(-c2csc(CN3CCOCC3)n2)cn1 | -7.74% | 2.01% |
| CCCN1CCCn2nc(CNS(=O)(=O)c3ccc(C)cc3)cc2C1 | -1.38% | 6.63% |
| CCn1ncnc1C1CC(=O)NCc2nc3ccccn3c21 (stereo not drawn) | -2.72% | 2.83% |

| Structure (SMILES) | Percent Effect [1] | Percent Effect [2] |
| --- | --- | --- |
| Cc1csc([C@@H]2C[C@@H]3CCN(Cc4cnn(C)c4)C[C@H]3O2)n1 | -2.71% | -29.9% |
| CCOc1ccc(-n2nnc(C(=O)O)c2-c2ccncc2)cc1 | 3.77% | -21.9% |
| Cc1nc(CN2CCC(N(C)Cc3noc(C(C)C)n3)C2)cs1 (stereo not drawn) | 8.39% | -23.4% |
| c1cncc(CN2CCc3ncnc(C4CCOC4)c3CC2)c1 (stereo not drawn) | 3.1% | -17.7% |
| O=C(CCCOc1ccc(F)cc1)N1CCCC(n2cccn2)C1 (stereo not drawn) | -0.115% | 7.54% |
| Cc1ncsc1C(=O)NCCn1nc2ccccn2c1=O | -1.86% | 15% |
| N#Cc1ccnc(N2CCN(CC(O)c3cccc(F)c3)CC2)c1 (stereo not drawn) | 1.79% | 5.66% |
| Cc1cnn(CC2CCCN2C(=O)CCc2c(C)noc2Cl)c1 (stereo not drawn) | 2.73% | -4.86% |
| Cc1ncnc2c1CCN(c1cc(C(F)(F)F)ncn1)CC2 | 3.84% | 6.49% |
| O=C(NCc1ccccc1)N1CCC2(CC(=O)N(c3ccsc3)C2)C1 (stereo not drawn) | -2.24% | -10.6% |
| N#Cc1cccc(S(=O)(=O)NC2CCN(Cc3ccccc3)C2=O)c1 (stereo not drawn) | -1.89% | 8.07% |
| CCn1ncc2c1CCCC2NCc1cc(Cl)c(OC)c(OC)c1 (stereo not drawn) | -2.06% | 1.68% |
| CCCc1n[nH]c(C2CN(CCNS(=O)(=O)CC)CCO2)n1 (stereo not drawn) | 2.63% | -17% |
| CCOCC1CN(Cc2cnn(C)c2)Cc2nn(C)cc21 (stereo not drawn) | -3.19% | -11.8% |
| CC(=O)NCC(=O)N1CCOC2(CCCN(c3cccnc3)C2)C1 (stereo not drawn) | 1.34% | -31.3% |
| COc1ccc2c(c1)CCN(CCC(=O)NC1CCCCC1)CC2 | -0.993% | -9.64% |
| COc1cc(C(=O)N(Cc2cnn(C)c2)C(C)C)ccc1OCC(N)=O | 0.225% | 33% |
| Cc1cc(CN2Cc3ccccc3CC2c2nnc(C)o2)on1 (stereo not drawn) | -0.894% | 8.24% |
| Cc1cc(C)n(CC2CCCN2CCCS(=O)(=O)N(C)C)n1 (stereo not drawn) | 2.38% | 0.632% |
| Cn1cnnc1CNC(=O)Nc1cc(C(F)(F)F)c[nH]c1=O | 1.79% | 27.2% |
| O=C(O)c1cc(S(=O)(=O)Nc2ccc(Cl)cc2)cc2c1OCCO2 | 0.0437% | -7.1% |
| CCc1n[nH]c(C2CN(Cc3nnc(C4CC4)n3C)CCO2)n1 (stereo not drawn) | -0.577% | 9.55% |
| CC1CCN(S(=O)(=O)NCc2ccccc2Cn2cncn2)CC1 | -6.51% | 4.16% |
| CCc1cnc(CN(C(C)=O)C2CCN(CCc3cnn(C)c3)C2)o1 (stereo not drawn) | -5.68% | 20.4% |
| COc1cccc2c1OCC(NC(=O)NCc1cccs1)C2 (stereo not drawn) | 1.53% | 3.63% |

| Structure (SMILES) | Percent Effect [1] | Percent Effect [2] |
| --- | --- | --- |
| c1ccc(OC[C@]23COC[C@H]2CN(c2ncccn2)C3)nc1 | 1.95% | -23.2% |
| CCN1CCOC(CNCc2ccccc2OCC(=O)N(C)C)C1 (stereo not drawn) | -4.95% | 21.6% |
| Cc1nc(CN(C)C2CCN(Cc3ccc4c(c3)OCCO4)C2)no1 (stereo not drawn) | -4.04% | 5.87% |
| CCc1csc(C2CCCN(C(=O)C3=NN(CC)C(=O)CC3)C2)n1 (stereo not drawn) | -5.86% | -21.6% |
| CC(C)NC(=O)C(c1ccccc1)N1CCn2c(nnc2C2CC2)C1 (stereo not drawn) | -1.48% | 13% |
| COc1cc(N2C[C@@H]3COC[C@]3(COCc3cccc(C)n3)C2)ncn1 | -0.107% | -2.46% |
| COc1c(CNCc2ccc(C(=O)N(C)C)cc2)c(C)nn1C | 2.9% | -13.9% |
| Cc1nn(C)c(C)c1C1CCCN1C(=O)c1ccc(Cl)o1 (stereo not drawn) | -1.9% | -17.4% |
| Cc1nc(C)n(CC2CCCN2Cc2nc(-c3cccs3)no2)n1 (stereo not drawn) | -2.77% | 29.7% |
| O=C(NCCn1ccc(-c2ccccn2)n1)C1CC1 | 2.14% | -6.67% |
| O=c1cc2c(nn1CN1CCN(c3ccccc3)CC1)CCC2 | 6.3% | -14% |
| Cc1cn2c(n1)CCC(NC(=O)c1nc(C)ncc1Cl)C2 (stereo not drawn) | 1.79% | 12.5% |
| CN(C)C(=O)N1CCC2(CCCN(Cc3cnn(C)c3)C2)C1 (stereo not drawn) | -0.168% | 0.121% |
| CCCc1nc(CN2CCOC(Cn3cncn3)C2)no1 (stereo not drawn) | 0.917% | -23.1% |
| Cc1ccc(CNCCOc2ccc(S(C)(=O)=O)cc2)cc1 | 1.28% | -76.7% |
| CCn1c(C)cc(C(=O)N2CCCC(c3nc(C)no3)C2)c1C (stereo not drawn) | 3.31% | 9.36% |
| Cc1ccn2cc(C(=O)N3CCCC3c3c(C)nn(C)c3C)nc2c1 (stereo not drawn) | -1.79% | -1.23% |
| COc1ccc(CN2CCC3(CC2)CCN(CC2CC2)C3=O)cc1 | -4.6% | -2.04% |
| Cc1noc(C)c1-c1cncc(C2CCCN2Cc2cncnc2)n1 (stereo not drawn) | -2.78% | 0.369% |
| CNC(=O)[C@@]12CCC3(CCN(S(C)(=O)=O)CC3)[C@@H]1CN(S(C)(=O)=O)C2 | 0.0987% | -5.23% |
| O=C([C@H]1CCCO1)N1CCCC2(CCN(Cc3ccncc3)C2=O)C1 (stereo partly drawn) | 3.8% | -9.24% |
| Cc1cccc(NC2CCN(C(=O)Nc3cc(F)cc(F)c3)CC2)n1 | -4.31% | -78.9% |
| CCn1ncc2c1C(COCC1CC1)CN(C(=O)c1cccs1)C2 (stereo not drawn) | -1.73% | 33.1% |
| CC(N(C)Cc1nc2c(cnn2C)c(=O)[nH]1)C(C)(C)C (stereo not drawn) | 5.45% | 28.9% |
